NS1 function inh: influenza NS1 inhibition; AID 2326; 0.4% of 270,000 active; Potency, µM (titrated, usually from 46.1 µM), for the others: at the top dose activity, positive = more growth; calls by dose curve; note: potency is the fitted concentration of half-maximal effect; actives are rising curves; nearly all actives have a fitted effect of over 50% in size
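A cell-based growth assay was used: compounds that relieve NS1-induced slow growth of budding yeast raise OD600. Assay medium was yeast nitrogen base with ammonium sulphate and -URA supplement, pH 6.0, with 2% galactose.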
Sm TGR block: S. mansoni TGR enzyme inhibition | Q962Y6 | purified TGR, DTNB reduction, TNB absorbance 405 nm | Potency, µM (highest dose often 114 µM), without a hit: at the highest dose activity change, negative = inhibition, most hits filed as inhibitors | 3% of 360,000 active; note: potency is the fitted concentration of half-maximal effect; % is set by controls: 0 for no effect and ±100 for the full control effect; nearly all actives have a fitted effect of over 60% in size
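TGR 20 nM + NADPH 100 uM (dispensed conc.), cpd preinc 15 min RT; start with NADPH (500 uM addition) then DTNB (15 mM addition). Kinetic TNB absorbance, 405 nm filter. Four-parameter Hill fit across titration.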
Pf growth 48h: P. falciparum growth inhibition at 48 hours (one generation). AID 504832. Potency, µM (doses to about 28.7 µM), inactives show at the top dose activity change, negative = inhibition, actives largely listed as inhibitors. P. falciparum luciferase growth in erythrocytes, 48 h. 5.9% of 310,000 active; note: potency is the fitted concentration of half-maximal effect; % is set by controls: 0 for no effect and ±100 for the full control effect
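First compound was added to culture medium, then infected red cells at 0.1% parasitemia and 2% hematocrit (final). After incubation at 37 C under 5% CO2, luciferase detection reagent was dispensed and light output recorded.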
CHX counter: affects cycloheximide protein synthesis inhibition readout, counter-screen; 12% of 300,000 active; AID 2314; max response, %; cell reporter, cycloheximide protein synthesis inhibition counterscreen; in the data active = max response mostly above about 13%, no sharp cut-off; inactive = mostly below about 14%; note: read at 38.3 µM for the half of the compounds with a filed dose; 0% is about no effect
Pf growth 96h: P. falciparum growth inhibition at 96 hour, primary screen for plastid delayed-death inhibitors | P. falciparum luciferase reporter growth, 96 h | Potency, µM (titrated, usually from 28.7 µM), inactives show at the highest dose activity change, negative = inhibition, hits mostly inhibitors | 6.9% of 320,000 active; note: potency is the fitted concentration of half-maximal effect; % is set by controls: 0 for no effect and ±100 for the full control effect
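P. falciparum expressing integrated firefly luciferase grown in erythrocytes (2% hematocrit, 0.05% parasitemia final) with compounds for 96 hours at 37 C, 5% CO2. Growth inhibition read as loss of luminescence after adding luciferase detection reagent.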
Shiga inhibitor: Shiga toxin inhibition | Vero cells, Shiga toxin protein synthesis inhibition reporter | inhibition, % at 38.7 µM | 9.2% of 290,000 active; in the data active = inhibition mostly above about 28%, no sharp cut-off; inactive = mostly below about 43%; note: 0% is about no effect
An asterisk follows results filed as active; i = inactive; ? = inconclusive; / = not tested or not shown; [ ] = remark or other dose. An excerpt weighted towards active compounds, which were near 21% of everything screened. Unless noted, calls come from the whole dose curve; as a rule, active = well fitted curve in the direction sought with a large enough effect; inconclusive = small, poorly fitted or top-dose-only effect, or another doubt; inactive = no such curve, though single readings can be large; an effect the other way counts as inactive or inconclusive.

SMILES | NS1 function inh | Sm TGR block | Pf growth 48h | CHX counter | Pf growth 96h | Shiga inhibitor
CCOC(=O)c1cc(S(=O)(=O)N2CCN(c3ccc(OC)cc3)CC2)[nH]n1 | / | 3% | / | / | / | /
Cn1c(=O)n(C)c2cc(S(=O)(=O)N3CCOCC3)ccc21 | -3%[9.22 µM] | -11% | -10% | -2 | / | -15
O=C(NCC(c1ccco1)N1CCCC1)c1cc2cc(Cl)ccc2o1 (stereo not drawn) | / | -22% | ? | / | 9.3µM* | /
CC(C)OCCCNC(=O)c1ccccc1NC(=O)C1=CSCCO1 | -21% | 11% | 4% | -2 | ? | -2
CN1C=CC(=CC=C2C=CC(=O)C=C2)C=C1 | 2% | -20% | 4.7µM* | -4 | 1.9µM* | 1
CCn1ccnc1CN(C)Cc1cn[nH]c1-c1ccc(F)cc1F | 2% | 1%[57.1 µM] | 9% | -2 | 12µM* | -15
COc1cc(O)ccc1-c1nc2cc(C)ccn2c1Nc1ccccc1C | / | 7% | / | / | / | /
COc1ccc(CNC(=O)C2COc3ccccc3O2)c(OC)c1 (stereo not drawn) | 0% | 1% | -6% | 31* | -1% | 103*
Brc1ccc2c(c1)C(OC1CN3CCC1CC3)c1ccccc1CS2 (stereo not drawn) | 6% | 89µM* | ? | -8 | 10µM* | -22
CCOC(=O)N1CCN(C(=O)CCNS(=O)(=O)c2cc(Br)cnc2N)CC1 | -10% | 1% | 0% | -2 | 190% | -6
COc1ccc(S(=O)(=O)N(CC(=O)NCc2ccc(C)cc2)c2ccc(Cl)cc2)cc1 | / | 0% | / | / | / | /
Cc1ccc2c(CN3CCN(Cc4ccccc4)CC3)cc(=O)oc2c1C | 4% | -22% | 0% | -4 | ? | 4
CN=C1C=CC(=C(c2ccc(N(C)C)cc2)c2ccc(N(C)C)cc2)C=C1 | / | / | 0.21µM* | / | 1.1µM* | /
C=CCNC(=O)COc1ccc(N(C)S(=O)(=O)c2ccc(NC(C)=O)cc2)cc1 | 13% | 11% | -6% | -4 | -5% | -18
CCOC(=O)c1c(N)sc(C(N)=O)c1C | 1% | 2% | 14% | -3 | 0% | -1
CN(C)c1cc[n+](CC(=O)Nc2c(Cl)cc(Cl)cc2Cl)cc1 | 1% | 40µM* | -15% | -8 | 145% | -6
COc1ccc(CNC(=O)CSc2nc3cccnc3s2)cc1 | -5% | 0% | 87% | 15* | 72% | 17
CCOC(=O)C(Cc1ccccc1)NC(=O)CCc1nnc2ccc(N3CCOCC3)nn12 (stereo not drawn) | -2% | -13% | ? | -2 | ? | 3
Cc1cccc(N2CCN(C(=O)c3cc4ccccc4oc3=O)CC2)c1C | -52% | -32% | -4% | 20* | ? | 17
Cc1cc2c(n1-c1ccc(C(=O)NCCc3ccccc3)cc1)CCC(C)C2 (stereo not drawn) | / | -34% | / | / | / | /
Cc1cc(C)nc(SCC(=O)c2ccc(F)c(C)c2)n1 | -17% | 9% | ? | 11* | -11% | 22
CC(=O)c1ccc(N2CCN(C(=O)CN(C)S(=O)(=O)c3cnc[nH]3)CC2)cc1 | / | -5% | 9% | 39* | 32% | 42
O=C(CSc1ccc(Cl)cc1)Nc1cccc(NC(=O)c2ccco2)c1 | -14% | 12% | -7% | 13 | -4% | -14
Cn1c(SCC(=O)N2CCN(Cc3ccccc3)CC2)nnc1-c1ccncc1 | 4% | 5% | 9% | -2 | 2.9µM* | -9
O=C(NCc1ccccc1)NC1CCS(=O)(=O)C1 (stereo not drawn) | 0% | / | 9% | 0 | 12% | 37
SMILES | NS1 function inh | Sm TGR block | Pf growth 48h | CHX counter | Pf growth 96h | Shiga inhibitor
Cc1ccc(C)c(NC(=O)C2CCCN(S(=O)(=O)c3c(C)nn(C)c3C)C2)c1 (stereo not drawn) | -4% | -1% | -26% | 7 | 2.9µM* | -14
CCCN(CCC)C(=O)Cn1c(=O)n(-c2cccc(OC)c2)c(=O)c2c(C)c(C(=O)N(C)C)sc21 | / | 6% | / | / | / | /
CCOc1ccc(-c2nnc(Nc3ccc(OC)c(C(=O)N4CCCCC4)c3)c3ccccc23)cc1 | -6% | 9% | 4.1µM* | -3 | 1.2µM* | -5
Nc1c(S(=O)(=O)c2ccccc2)nnn1-c1ccccc1 | -5% | 3% | 13% | 1 | ? | 14
O=C(Nc1cccc(O)c1)c1ccc2c(c1)C(=O)N(Cc1ccco1)C2=O | 14% | -27% | -6% | -1 | 9.3µM* | -5
CCn1c(=O)c2sccc2n2c(CCCC(=O)NC3CCN(Cc4ccccc4)CC3)nnc12 | 6% | -18% | 11% | -6 | 13µM* | -5
CCc1nc(SCC(=O)c2c[nH]c3ccccc23)n[nH]1 | / | -5% | 13% | 6 | -22% | 30
Cc1ccccc1CNC(=O)C(=O)Nc1nccs1 | / | 2% | 12% | 0 | 12% | 5
COc1ccc(NS(=O)(=O)c2ccc(N3CCCCC3)c(N)c2)cc1 | / | 4% | -23% | / | ? | /
CN(Cc1cn(C)nc1-c1ccccc1F)C1CCOC1 (stereo not drawn) | 5% | -8% | 12% | -2 | 0% | -5
CCOc1ccc(Nc2oc(-c3ccco3)nc2C#N)cc1 | -15% | -2% | -15% | 33* | ? | 34
COc1ccc(S(=O)(=O)NCCSCc2ccco2)cc1Cl | 2% | 32µM* | -1% | 1 | / | -7
COC(=O)c1ccc(NC(=O)CNS(=O)(=O)c2cccs2)cc1 | -5% | -6% | -12% | 19* | / | 32
CCc1ccc(NC(=O)CN2C(C(=O)OC)=C(c3ccccc3)c3ccccc3S2(=O)=O)cc1 | / | 12% | / | / | / | /
CC(C)(C)C(=O)Nc1ccc(-c2cc3cc(Cl)ccc3o2)cc1 | 1% | 9% | 113% | 81* | 141% | 124*
Cc1cccc(C(=O)N(Cc2ccccc2F)C2CCS(=O)(=O)C2)c1 (stereo not drawn) | / | -2% | / | / | / | /
CN(C)c1ccc(-c2nnc(-c3ccccc3F)o2)cc1 | -27% | -1% | 63% | 28* | 5% | 59*
Cc1ccc(N2CC(NC(=O)c3ccc(Br)o3)CC2=O)cc1C (stereo not drawn) | / | -2% | / | / | / | /
O=C(CCSc1ccc(Cl)cc1)c1ccco1 | 6% | 1µM* | -11% | -2 | ? | 11
CC(C)CN(C)C(=O)CCc1nnc(Cc2cccc(C(F)(F)F)c2)o1 | -1% | 0% | 39% | 47* | -5% | 109*
Cc1cccc(C(=O)O/N=C(\N)Cc2cccc3ccccc23)c1 | -137% | -23% | 3.3µM* | -1 | ? | -6
Cc1cc(C)cc(N2C(=O)/C(=C\c3ccc(N4CCN(C)CC4)o3)C(=O)NC2=S)c1 | 1% | -23% | ? | -3 | -21% | 10
Cc1ccnc(N2CCC(C(=O)NNC(=O)c3ccccc3C)CC2)n1 | -13% | -1% | 5% | -2 | 52% | -9

Assay outcomes: PubChem, National Center for Advancing Translational Sciences (NCATS)
